Results reported in PubChem BioAssay (EPA / NIEHS).
Results filed as inconclusive are left out. Active and inactive are the calls of the source. The calls were made as follows, unless noted: active = hit-call score of the fitted dose curve at least 0.9, where 1 is the maximum; inconclusive = response in the unintended direction; inactive = score below 0.9.

Assays:
[1] = biological target: human CYP2J2, CYP2J2 (gene 1573) (UniProt P51589); assay: NVS_ADME_hCYP2J2: NovaScreen (NVS) CYP450-related Enzyme Activity (ADME) Assay for human CYP2J2 (AID 2283106)
How it was run: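 Cell-free assay of recombinant CYP2J2 with a fluorogenic substrate, read 1 h after dosing; loss of signal versus acetonitrile. Primary screen at 10 uM in duplicate, then concentration-response up to 20 uM for chemicals passing threshold (e.g., 30% inhibition).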

[2] = biological target: rat CYP2D1, Cyp2d1 (gene 266684) (UniProt P10633); assay: NVS_ADME_rCYP2D1: NovaScreen (NVS) CYP450-related Enzyme Activity (ADME) Assay for rat CYP2D1 (AID 2283122)
How it was run: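 Cell-free fluorescence enzyme-activity assay on extracted rat CYP2D1 protein, read 0.75 h after dosing. Primary screen in duplicate at 10 uM; qualifying chemicals then run in concentration-response to 20 uM max, loss-of-signal versus acetonitrile baseline.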

[3] = biological target: Androgen receptor (Homo sapiens) (UniProt P10275); assay: ATG_AR_TRANS: Attagene TRANS-FACTORIAL HepG2 Assay for human Androgen Receptor (AR) (AID 2282973); conditions: HepG2 Attagene TRANS-FACTORIAL AR reporter transcription
How it was run: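 HepG2 cells transiently transfected with multiplexed GAL4-UAS reporter units and chimeric NR-Gal4 fusion; 24 h compound exposure. Reporter mRNA measured by RT-PCR, 6-FAM labelling, HpaI digestion and capillary electrophoresis; gain-of-signal fitted relative to DMSO baseline.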

[4] = Tanguay_ZF_120hpf_MUSC: Oregon State University Tanguay Lab 120 Hour Post-fertilization zebrafish Assay for Muscle Malformation (AID 2284401; active = hit-call score of the fitted dose curve at least 0.9, where 1 is the maximum; inactive = score below 0.9)
How it was run: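 Dechorionated Tropical 5D wild-type zebrafish embryos exposed statically from 6 to 120 hpf at 28C, one per well, in 0.64% DMSO. Muscle malformation scored present/absent by brightfield microscopy at 120 hpf, fitted against DMSO.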

[5] = biological target: human CYP4F12, CYP4F12 (gene 66002) (UniProt Q9HCS2); assay: NVS_ADME_hCYP4F12: NovaScreen (NVS) CYP450-related Enzyme Activity (ADME) Assay for human CYP4F12 (AID 2283111)
How it was run: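 Cell-free fluorescence assay of recombinant human CYP4F12 activity on a specific substrate, read 0.5 h after dosing. Primary screen in duplicate at 10 uM, then concentration series for actives; loss of signal fitted against acetonitrile negative control.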

human CYP4F12, CYP4F12 (gene 66002), sequence (Q9HCS2 whole entry, looked up): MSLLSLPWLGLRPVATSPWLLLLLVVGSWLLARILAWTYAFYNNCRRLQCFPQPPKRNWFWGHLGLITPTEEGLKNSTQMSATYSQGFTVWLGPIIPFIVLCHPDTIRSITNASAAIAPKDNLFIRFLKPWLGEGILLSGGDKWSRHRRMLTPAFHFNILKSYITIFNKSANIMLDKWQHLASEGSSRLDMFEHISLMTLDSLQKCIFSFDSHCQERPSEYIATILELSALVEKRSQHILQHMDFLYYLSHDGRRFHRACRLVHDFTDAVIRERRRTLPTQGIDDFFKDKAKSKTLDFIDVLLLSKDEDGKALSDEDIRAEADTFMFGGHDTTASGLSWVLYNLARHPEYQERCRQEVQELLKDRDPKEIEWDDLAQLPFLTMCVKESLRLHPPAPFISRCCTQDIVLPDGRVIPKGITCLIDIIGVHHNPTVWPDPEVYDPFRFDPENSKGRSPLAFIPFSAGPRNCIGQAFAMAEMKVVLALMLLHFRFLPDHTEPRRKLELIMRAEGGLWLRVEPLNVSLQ
Androgen receptor (Homo sapiens), sequence (P10275 whole entry, looked up, the tested form may be a part): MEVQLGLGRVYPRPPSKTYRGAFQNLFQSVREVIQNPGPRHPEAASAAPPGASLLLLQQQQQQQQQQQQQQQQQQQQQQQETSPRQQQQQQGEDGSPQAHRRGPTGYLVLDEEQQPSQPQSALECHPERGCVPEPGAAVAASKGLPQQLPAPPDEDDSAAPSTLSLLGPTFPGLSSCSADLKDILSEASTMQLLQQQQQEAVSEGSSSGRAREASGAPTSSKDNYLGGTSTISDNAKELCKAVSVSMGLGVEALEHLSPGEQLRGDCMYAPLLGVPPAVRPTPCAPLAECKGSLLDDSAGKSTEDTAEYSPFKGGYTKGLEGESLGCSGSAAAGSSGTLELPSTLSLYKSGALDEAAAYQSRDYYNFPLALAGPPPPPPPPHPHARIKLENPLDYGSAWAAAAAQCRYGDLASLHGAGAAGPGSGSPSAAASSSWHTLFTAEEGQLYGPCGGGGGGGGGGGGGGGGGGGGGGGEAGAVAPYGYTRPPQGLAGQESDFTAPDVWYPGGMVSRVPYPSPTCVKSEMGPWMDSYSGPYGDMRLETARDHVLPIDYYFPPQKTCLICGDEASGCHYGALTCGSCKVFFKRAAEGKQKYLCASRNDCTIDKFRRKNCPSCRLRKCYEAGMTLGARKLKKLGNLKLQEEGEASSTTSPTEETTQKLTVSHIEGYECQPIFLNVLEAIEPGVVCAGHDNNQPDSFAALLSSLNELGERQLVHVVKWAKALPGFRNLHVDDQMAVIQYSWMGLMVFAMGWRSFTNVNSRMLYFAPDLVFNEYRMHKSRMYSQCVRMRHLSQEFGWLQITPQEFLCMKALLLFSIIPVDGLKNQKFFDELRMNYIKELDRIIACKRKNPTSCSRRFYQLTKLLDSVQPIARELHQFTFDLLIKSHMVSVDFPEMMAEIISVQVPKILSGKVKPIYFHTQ
human CYP2J2, CYP2J2 (gene 1573), sequence (P51589 whole entry, looked up): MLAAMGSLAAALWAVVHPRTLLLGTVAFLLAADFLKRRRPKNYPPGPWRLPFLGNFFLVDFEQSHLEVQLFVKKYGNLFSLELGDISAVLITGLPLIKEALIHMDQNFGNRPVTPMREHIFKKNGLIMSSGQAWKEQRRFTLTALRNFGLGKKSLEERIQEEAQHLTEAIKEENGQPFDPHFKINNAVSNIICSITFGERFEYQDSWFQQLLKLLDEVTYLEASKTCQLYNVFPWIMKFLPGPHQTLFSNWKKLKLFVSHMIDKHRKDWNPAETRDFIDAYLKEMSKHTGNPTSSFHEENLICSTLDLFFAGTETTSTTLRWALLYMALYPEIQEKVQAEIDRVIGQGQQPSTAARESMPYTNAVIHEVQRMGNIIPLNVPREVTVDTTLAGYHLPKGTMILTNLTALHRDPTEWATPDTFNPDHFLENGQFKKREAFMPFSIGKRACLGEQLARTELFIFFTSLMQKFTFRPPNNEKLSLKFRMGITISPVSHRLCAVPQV
rat CYP2D1, Cyp2d1 (gene 266684), sequence (P10633 whole entry, looked up): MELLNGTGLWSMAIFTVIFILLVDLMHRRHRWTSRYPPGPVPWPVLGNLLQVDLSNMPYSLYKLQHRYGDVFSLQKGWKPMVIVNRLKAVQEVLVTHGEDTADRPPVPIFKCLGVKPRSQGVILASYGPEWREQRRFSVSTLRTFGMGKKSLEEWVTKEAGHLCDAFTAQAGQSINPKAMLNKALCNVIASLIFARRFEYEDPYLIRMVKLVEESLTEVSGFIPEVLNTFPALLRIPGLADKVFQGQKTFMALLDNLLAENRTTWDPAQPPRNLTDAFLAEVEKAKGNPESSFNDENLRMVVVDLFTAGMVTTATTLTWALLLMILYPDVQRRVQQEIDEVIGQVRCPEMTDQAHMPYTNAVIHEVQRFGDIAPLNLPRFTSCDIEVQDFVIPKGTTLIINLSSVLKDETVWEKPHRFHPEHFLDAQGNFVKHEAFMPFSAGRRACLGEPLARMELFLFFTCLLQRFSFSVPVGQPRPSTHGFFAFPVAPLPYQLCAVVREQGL

## C#CCOC(=O)[C@@H](C)Oc1ccc(Oc2ncc(Cl)cc2F)cc1
[1]
  AC50: 189 nM (active)
[2]
  AC50: 3730 nM (active)

## OCC(F)(F)C(F)(F)C(F)(F)CO
[3]
  outcome: inactive
[4]
  outcome: inactive

## O=C1NC(=O)C(c2ccccc2)(c2ccccc2)N1
[5]
  outcome: inactive

## NC(=O)C(F)(F)C(F)(F)C(F)(F)C(F)(F)C(F)(F)C(F)(F)C(F)(F)F
[3]
  outcome: inactive
[4]
  outcome: inactive

## CCOC(=O)CC(=O)C(F)(F)C(F)(F)F
[3]
  outcome: inactive
[4]
  outcome: inactive

## FC(F)C(F)(F)COCC1CO1 (stereo unspecified)
[3]
  outcome: inactive
[4]
  outcome: inactive

## Nc1nc(Cl)nc2c1ncn2[C@H]1C[C@H](O)[C@@H](CO)O1
[5]
  outcome: inactive

## NS(=O)(=O)C(F)(F)C(F)(F)C(F)(F)C(F)(F)C(F)(F)C(F)(F)F
[3]
  outcome: inactive
[4]
  outcome: inactive

## OC(O)(C(F)C(O)(O)C(F)(F)F)C(F)(F)F
[3]
  outcome: inactive
[4]
  outcome: inactive

## CC1=CC(=O)/C(=C(/C)O)C(=O)O1
[5]
  AC50: 1520 nM (active)

## COC(F)(C(F)F)C(F)(F)F (stereo unspecified)
[3]
  outcome: inactive
[4]
  outcome: inactive

## C=C(C)C(=O)OCC(F)(F)C(F)(F)C(F)(F)F
[3]
  outcome: inactive
[4]
  outcome: inactive
